# 12-hLO inh = qHTS Assay for Inhibitors of 12-hLO (12-human lipoxygenase). Polyunsaturated fatty acid lipoxygenase ALOX12 (Homo sapiens), P18054. purified 12-hLO, xylenol orange hydroperoxide absorbance. Potency, µM (series often up to 57.1 µM), for inactives: at the top dose activity change, negative = inhibition, most hits filed as inhibitors. 150,000 tested, 0.12% active. AID 1452, 2008; active means well fitted curve in the direction sought with a large enough effect; inconclusive means small, poorly fitted or top-dose-only effect, or another doubt; inactive means no such curve, though single readings can be large; an effect the other way counts as inactive or inconclusive; further: potency means the concentration at half of the fitted maximal effect; nearly all actives have a fitted effect of over 55% in size
#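 Hydroperoxide output read as Fe(III)-xylenol orange absorbance, 573-to-405 nm ratio, after 30 min reaction with 40 uM arachidonic acid. Enzyme: 150 nM purified human 12hLO, 15 min compound preincubation; 25 mM Hepes pH 7.0, room temperature.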
# IMPase Li cell = qHTS Assay for Identifying the Cell-Membrane Permeable IMPase Inhibitors: Potentiation with Lithium; CHO-M1 cells, IP1 TR-FRET (IP-One), carbachol + lithium; Potency, µM (doses to about 59.4 µM), inactives show at the highest dose activity, negative = IMPase inhibition, actives largely listed as inhibitors; 210,000 tested, 0.35% active; active means well fitted curve in the direction sought with a large enough effect; inconclusive means small, poorly fitted or top-dose-only effect, or another doubt; inactive means no such curve, though single readings can be large; an effect the other way counts as inactive or inconclusive;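 further: IP1 builds up when IMPase is blocked and the TR-FRET signal falls; potency means the concentration at half of the fitted maximal effect; plate controls were basal vehicle for no effect and high inhibitor control for full effect; nearly all actives have a fitted effect of over 50% in size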
#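 Readout is a homogeneous TR-FRET IP1 immunoassay (Ex 320, Em 665 and 620), where raised cytosolic IP1 lowers signal. Cells were CHO-M1 treated 30 min at 37C with test compounds plus a little lithium; AC50 values came from Hill-equation fitting.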
# HPGD block = qHTS Assay for Inhibitors of HPGD (15-Hydroxyprostaglandin Dehydrogenase); 15-hydroxyprostaglandin dehydrogenase [NAD(+)] (Homo sapiens), P15428; purified HPGD, NADH fluorescence kinetic, PGE2 substrate; Potency, µM, for the others: at the highest dose activity change, negative = inhibition, hits mostly inhibitors; 150,000 tested, 4.3% active; AID 894, 2007; further: potency means the concentration at half of the fitted maximal effect
# Target sequence (P15428 whole entry, looked up): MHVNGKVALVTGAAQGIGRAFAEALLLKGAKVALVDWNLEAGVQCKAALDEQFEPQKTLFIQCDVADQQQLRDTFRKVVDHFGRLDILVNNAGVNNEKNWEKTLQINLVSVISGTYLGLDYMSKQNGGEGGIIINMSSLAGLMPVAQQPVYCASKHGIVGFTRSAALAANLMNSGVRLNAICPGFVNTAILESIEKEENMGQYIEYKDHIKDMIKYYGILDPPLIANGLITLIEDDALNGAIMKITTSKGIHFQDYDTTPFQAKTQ
#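 20 nM HPGD preincubated 15 min at room temperature with compound in 50 mM Tris-HCl pH 8, 0.01% Tween 20. Started with 1 mM NAD+ and 30 uM prostaglandin E2; NADH fluorescence (360/450 nm) read 5 times over 30-s intervals, last minus first.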
# PNC assembly inh = High Content Assay for Compounds that inhibit the Assembly of the Perinucleolar Compartment; PC3M PTB-GFP, PNC prevalence imaging, 16 h; active compounds read low; activity change (PNC), negative = inhibition, % at 10 µM; 140,000 tested, 3.1% active;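 active means readout at or below -70, meaning at least 70% loss of cells showing the perinucleolar compartment, a nuclear body marking cancer cells; inconclusive means readout between -30 and a set limit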;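 further: plate controls were DMSO wells for no effect and camptothecin positive control wells for full effect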
#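 PC3M cells stably expressing PTB-GFP, 750–1000 cells/well, treated 16 h at 37 °C with compound (23 nl of library stock), in duplicate. After paraformaldehyde fixation and Hoechst stain, imaged at 20x; PNC prevalence scored by image analysis.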
# ALDH1A1 block = qHTS Assay for Inhibitors of Aldehyde Dehydrogenase 1 (ALDH1A1) | Aldehyde dehydrogenase 1A1 (Homo sapiens), P00352 | Purified ALDH1A1, NADH fluorescence, propionaldehyde substrate | Potency, µM (top dose mostly 75.3 µM), inactives show at the top dose activity, negative = inhibition, most hits filed as inhibitors | 220,000 tested, 7.3% active | AID 1030, 2008;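 further: potency means the concentration at half of the fitted maximal effect; plate controls were no enzyme wells and a reference inhibitor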
# IMPase inh = qHTS Assay for Identifying the Cell-Membrane Permeable IMPase Inhibitors; Inositol monophosphatase 1 (Rattus norvegicus), P97697; AID 901, 2007; CHO-M1 cells, IP1 accumulation, HTRF TR-FRET ratio; inhibition (IP1 accumulation), % at 46.1 µM; 120,000 tested, under 10 active; active means well fitted curve in the direction sought with a large enough effect in the signal ratio, not every such curve was filed as active; inconclusive means small, poorly fitted or top-dose-only effect, or a change in a side signal; inactive means no such curve, though single readings can be large or run the other way; the % refers to the signal ratio;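 further: cells stimulated with carbachol in lithium chloride buffer; plate controls were DMSO basal wells for no effect and reference inhibitor wells for full effect; higher means more IMPase inhibition seen as more IP1 and lower FRET ratio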
# Target sequence (P97697 whole entry, looked up): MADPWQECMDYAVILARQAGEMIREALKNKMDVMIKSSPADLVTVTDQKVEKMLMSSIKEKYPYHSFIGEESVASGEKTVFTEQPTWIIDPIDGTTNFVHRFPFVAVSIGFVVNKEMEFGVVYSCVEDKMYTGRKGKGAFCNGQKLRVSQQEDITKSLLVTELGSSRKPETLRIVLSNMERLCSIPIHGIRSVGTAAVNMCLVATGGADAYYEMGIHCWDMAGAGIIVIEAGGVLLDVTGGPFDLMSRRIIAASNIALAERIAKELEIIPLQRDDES
#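 CHO-M1, 2000 cells/well, cultured 16–30 h; cpd up to 46 uM; carbachol (50 uM solution, stimulation buffer w/ 50 mM LiCl, pH 7.4), 30 min 37C; IP-One TR-FRET, 10 min RT; Ex 320/Em 665, 620; Hill-fit AC50.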
# An asterisk follows results filed as active; ? = inconclusive; . = not tested or not shown; ! = a repeat was not active; [ ] = dose if it differs, or a comment. The list is not random: actives were taken first. Their share in the collection is about 11%. Unless noted, the call rests on the fitted dose curve; in most records, active means well fitted inhibition curve with a large enough effect (not every such curve was filed as active); inconclusive means small, poorly fitted or top-dose-only effect, or another doubt; inactive means no such curve, though single readings can be large or run the other way. Unless noted, on the % scale 0 is the no-effect control and ±100 the full control effect.
SMILES,12-hLO inh,IMPase Li cell,HPGD block,PNC assembly inh,ALDH1A1 block,IMPase inh
CC1Cc2ccccc2N1C(=O)COC(=O)c1ccc(Cl)nc1 (configuration not stated),.,11.8%,.,.,?,.
ClCC[N+]12CC[N+](CCCl)(CC1)C2 (tested in a mixture with another compound),-0.3%[11.4 µM],-4.4%,1.2%,.,?,.
O=C(O)c1ccccc1O,0.8%,4.0%,?,?,?,.
CN(C)C(=O)Cl,-3.1%,-11.7%,-8.5%,.,?,.
CCOC(=O)c1c(/N=C/C2C(=O)NC(=O)NC2=O)sc2c1CCC2,.,-2.4%,.,.,-5.8%,.
COc1ccc(CC(=O)NC(=S)NNC(=O)COc2c(C)cccc2C)cc1,0.2%,-3.8%,-16.1%,46.8,?,.
CC/C=C\C/C=C\C/C=C\C/C=C\C/C=C\CCCC(=O)NCCc1ccc(O)c(O)c1,-26.4%,21.0%,-4.3%,.,2.4%,.
O=[N+]([O-])c1cc([N+](=O)[O-])c2ccccc2c1,-2.9%,9.2%,-10.3%,.,-5.7%,.
Cl.Cl.Cl.Cl.Cl.Cl.N.N.N.N.NNNNN.NNNNN.O.O.[Ru].[Ru].[Ru],?,9.6%,-12.0%,.,-1.2%,6.7
Cc1cc2c(s1)NC(=O)CN=C2c1cccs1,-27.6%,-14.8%[38.3 µM],25.1µM*,-21.1,?,14.5
CCN(CC)S(=O)(=O)c1ccc(NN=C(C#N)C#N)cc1,-21.7%,23.4%,14.1µM*,13.2,2.3%,.
S=c1[nH]c2ccccc2[nH]1,-0.2%,-2.9%,-4.9%,.,?,.
c1ccc2sc(C3(NCC4CC4)CCCCC3)cc2c1,.,13.3%,.,.,4.7%,.
S=C(S)N1CCCC1,?,15.4%,10µM*,.,0.794µM*,-4.3
NC(N)=Nc1ccc2[nH]c3c(c2c1)C[C@@]1(O)[C@H]2Cc4ccc(O)c5c4[C@@]1(CCN2CC1CC1)[C@H]3O5,.,38.2%,3.16µM*,.,1.58µM*,.
CN=C=S,1.7%,5.2%,-2.0%,.,?,.
CN1[C@@H]2CC[C@H]1CC(OC(c1ccc(F)cc1)c1ccc(F)cc1)C2 (some centres not stated),-4.5%,44.3%,-9.2%,.,10.6%,20.4
CCOC(=O)C(O)(c1ccc(NC(=S)NC(=O)c2ccc(Cl)cc2Cl)c(C)c1)C(F)(F)F (configuration not stated),?,10.0%,-23.1%,-15.4,17.8µM*,.
COc1cc(-c2ccc(=O)[nH]n2)ccc1OC(F)F,1.2%[0.00818 µM],6.3%,20µM*!,.,-7.9%,4.0
CCCCn1c(O)c(C(CC)=Nc2ccc(OC)cc2OC)c(=O)[nH]c1=O,-14.2%,-7.0%[38.3 µM],15.8µM*,41.3,4.8%,9.5
C[C@@H]1O[C@H](O[C@@H]2C[C@@H](O)[C@]3(CO)[C@H]4[C@H](O)C[C@]5(C)[C@@H](C6=CC(=O)OC6)CC[C@@]5(O)[C@@H]4CC[C@]3(O)C2)[C@@H](O)[C@H](O)[C@H]1O,1.2%,.,-2.8%,.,-5.5%,.
O=c1c(O)c(-c2ccc(O)c(O)c2)oc2c(O)c(O)cc(O)c12,-4.8%,42.9%,17.8µM*,.,35.5µM*,.
S=c1[nH]nc(-c2ccco2)n1/N=C/c1cccs1,-8.3%,-2.8%,28.2µM*,-23.6,25.1µM*,3.4
O=Cc1cn(Cc2ccccc2F)c2ccccc12,.,6.6%,.,.,0.447µM*,.
CCC(C)=O,-1.0%,4.6%,-13.0%,.,?,.
SMILES,12-hLO inh,IMPase Li cell,HPGD block,PNC assembly inh,ALDH1A1 block,IMPase inh
O=C(O)[C@@H]1[C@H](C(=O)O)[C@]2(Cl)C(Cl)=C(Cl)[C@@]1(Cl)C2(Cl)Cl,-4.8%[11.4 µM],-7.2%,-20.8%,.,3.16µM*,.
CN(C)CCCc1c[nH]c2ccccc12,1.0%[11.4 µM],1.1%,-7.5%,.,2.7%[13.5 µM],.
NC(Cc1cc(O)c(O)cc1O)C(=O)O (configuration not stated),.,-15.7%,4.47µM*,.,11.2µM*,.
CC(C)=CCSc1nnc([C@@H](N)Cc2c[nH]c3ccccc23)o1,-2.9%,-8.9%[38.3 µM],-7.3%,12.9,?,6.1
Cc1ccc(N2C(=O)NC(=O)/C(=C\c3cc(C)n(-c4sc5c(c4C#N)CCCC5)c3C)C2=O)cc1,-18.9%,11.5%,10µM*,?,0.794µM*,0.4
COc1ccc2c(c1)CC[C@@H]1[C@@H]2CC[C@]2(C)[C@@H](NCCCCCCN3C(=O)C=CC3=O)CC[C@@H]12,.,-6.9%,.,.,7.8%,.
CCN1C(=O)NC(=O)/C(=C/c2cc(C)n(-c3sc(C)c(C)c3C#N)c2C)C1=O,1.9%,6.5%,8.91µM*,?,0.199µM*,.
COc1cc2c3cc1Oc1c(O)c(OC)cc4c1[C@@H](Cc1ccc(cc1)Oc1cc(ccc1O)C[C@H]3N(C)CC2)N(C)CC4,7.3%[11.4 µM],13.7%,-9.0%,.,-4.6%[13.5 µM],.
CN1C(=O)C(=Cc2ccccc2OCc2ccc(C(=O)O)cc2)C(=O)N(C)C1=O,.,-2.8%,.,.,6.0%,.
CC[n+]1c(/C=C/N(C)c2ccccc2)sc2ccc(Cl)cc21,-11.2%,20.4%[38.3 µM],-23.3%,5.6,15.8µM*,19.8
Cn1cccc1/C=C1\C(=O)NC(=O)N(Cc2ccccc2Cl)C1=O,.,4.6%,.,.,-0.7%,.
CC(C)=CCC12CN3CCN(CC(C3)C1=O)C2,1.6%,17.5%[38.3 µM],-6.2%,-87.8*,2.0%,1.4
CCBr,-3.3%,-4.7%,0.8%,.,?,.
CCOC(=O)C(O)(c1ccc(NC(=S)NC(=O)c2ccc(Cl)cc2Cl)cc1)C(F)(F)F (configuration not stated),-22.6%,10.5%,-21.5%,-13.8,8.91µM*,.
C=CC(=O)OCC(CC)CCCC (configuration not stated),1.6%,-15.8%,-5.2%,.,-4.2%,.
Cc1ccccc1N1C(=O)NC(=O)/C(=C\c2ccc3c(c2)CCCN3Cc2ccccc2)C1=O,-16.3%,12.2%,1.78µM*,6.5,?,.
COc1ccc(NC(=S)NCCN2CCOCC2)cc1,.,-2.2%,.,.,1.26µM*,.
CCC(C)C1N=C(c2ccccc2)c2cc(Cl)ccc2N(CC(=O)NCc2ccco2)C1=O (configuration not stated),-4.0%,10.1%[38.3 µM],-3.2%,4.3,0.3%,5.3
CCn1c(O)c(C(=O)CC2NCCc3ccccc32)c(=O)n(CC)c1=S (configuration not stated),-4.7%,23.8%[38.3 µM],-13.5%,3.0,1.26µM*,5.5
